From PubChem BioAssay (NCI)
The panel holds about 79,000 compounds, 15% with a hit somewhere; the sample as a whole holds those more often. Values without a mark were called inactive. The source made the active and inactive calls. No stated cut-off is given here; in the data, active means growth inhibition above about 70%; inactive means the rest.

Test: NCI Yeast Anticancer Drug Screen. Data for the wt2 strain (AID 169);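 further: 0% = growth of vehicle-treated yeast cultures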
Details: S. cerevisiae wt2 strain growth inhibition; at 11.0 µM; stronger effect = higher value
Method in brief: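 Growth of compound-treated yeast is measured and expressed as inhibition relative to vehicle-only controls.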

Row | Compound | growth inhibition
1 | COc1ccc(/C=C2\CCc3ccccc3C2=O)cc1OC | -28%
2 | O=Cc1ccccc1B(O)O | 77% (active)
3 | CC(=O)CC[N+](C)(C)C | -25%
4 | O=C(O)[C@H]1[C@@H](C2CCCCC2)O[C@@H](C2CCCCC2)O[C@H]1C(F)(F)F | -3%
5 | CN(NC(=O)/C(=C/C=C/c1ccccc1)NC(=O)c1ccccc1)C1=C(Cl)C(=O)[N+](c2ccccc2)=CC1 | 19%
6 | CCCCOc1ccc(Nc2c3ccccc3nc3ccccc23)cc1 | 75% (active)
7 | N#C/C(=C1C=C/C(=N\O)C(Cl)=C\1)c1ccccc1 | -9%
8 | COc1ccc(C(=O)OCCc2ccccc2)cc1 | -3%
9 | Cc1c2ccncc2c(C)c2c1oc1ccccc12 | 57%
10 | CCCC#CCOC(=O)c1cc([N+](=O)[O-])cc([N+](=O)[O-])c1 | 97% (active)
11 | Nc1nc(Nc2ccccc2)nc(Nc2ccccc2)n1 | -7%
12 | COc1ccc(/C=C2\S/C(=N/Nc3nc(-c4ccccc4)cs3)NC2=O)cc1OC | 97% (active)
13 | CC(O)CN1C(=O)c2cccc3cc([N+](=O)[O-])cc(c23)C1=O (configuration not stated) | -13%
14 | Cn1c(COc2ccc(/C=N/NC(=O)CCC(=O)N/N=C/c3ccc(OCc4c[n+]5ccccc5n4C)cc3)cc2)c[n+]2ccccc12 | 8%
15 | COC1=C(N=[N+]=[N-])C(=O)c2ncccc2C1=O | 49%
16 | CCN(CC)c1ccc(N=Nc2cc(S(=O)(=O)O)ccc2O)c(O)c1 | -42%
17 | O=C1C(C(O)(C(F)(F)F)C(F)(F)F)CCC1C(O)(C(F)(F)F)C(F)(F)F (configuration not stated) | 8%
